# Values of other authors, collected in PubChem BioAssay AID977608.
# The whole screen tested about 4,300 compounds, of which about 4,300 (100%) were called active. The limit is not given here; nearly all actives have IC50 up to about 1400 µM. So high a share suggests a set chosen from earlier hits. This is one part of the list.
# Assay: literature IC50 values for PDB complexes, PDB-derived complexes (AID 977608)
# Conditions: PDB protein-ligand complexes
compound,measurement,setting,value
CC(=O)Nc1cccc(C2=CC(C)N(O)c3ccccc32)c1 (stereo unspecified),IC50,"protein: Bromodomain-containing protein 4, PDB entry 4meo",250 µM (active)
N=C1C(NS(=O)(=O)c2ccccc2)C(=O)NC(=O)N1Cc1ccccc1 (stereo unspecified),IC50,"protein: Glucose-1-phosphate thymidylyltransferase (RmlA), PDB entry 3zlk",1.32 µM (active)
same,IC50,"protein: Glucose-1-phosphate thymidylyltransferase (RmlA), PDB entry 4ASP",1.32 µM (active)
C/C(=C\Cc1c(O)c(Cl)c(C)c(C=O)c1O)CC/C=C(\C)[C@H](C)O,IC50,"protein: Alternative oxidase, mitochondrial, PDB entry 3vva",0.00048 µM (active)
CCc1nc(N)nc(N)c1-c1ccc(NCc2cc(F)cc(F)c2)cc1,IC50,"protein: human Renin, PDB entry 2g24",4 µM (active)
N#Cc1csc(NC(=O)CN2C(=O)CCc3ccccc32)c1-c1ncn[nH]1,IC50,"protein: Mitogen-activated protein kinase 10, PDB entry 3rtp",0.007 µM (active)
CC(C)C[C@H](NC(=O)[C@H](C)NC(=O)[C@H](CC(N)=O)NC(=O)[C@H](CCC(=O)O)NC(=O)[C@@H](NC(=O)[C@H](C)NC(=O)[C@@H](NC(=O)[C@H](Cc1cnc[nH]1)NC(=O)[C@@H](N)CO)C(C)C)C(C)C)C(=O)O,IC50,"protein: HLA class I histocompatibility antigen, B-39 alpha chain, PDB entry 4o2e",0.01 µM (active)
H-HVAVENAL-OH,IC50,"protein: HLA class I histocompatibility antigen, B-39 alpha chain, PDB entry 4o2f",0.387 µM (active)
O=C(CC[C@H](NC(=O)c1ccc(C#Cc2ccccc2)cc1)C(=O)NO)NCCCO,IC50,"protein: UDP-3-O-[3-hydroxymyristoyl] N-acetylglucosamine deacetylase, PDB entry 4j3d",0.0053 µM (active)
CCCCn1c(-c2c(C)ccc3[nH]ncc23)c[n+]2c3c(=O)[nH]c(=O)n(C)c3[nH]c12,IC50,"protein: EPH receptor A3, PDB entry 4gk4",0.014 µM (active)
H-AAAAAAA-OH,IC50,"protein: Insulin-degrading enzyme(IDE), PDB entry 2jbu",400 µM (active)
COc1ccc2c(c1)C1=NN(C(=O)CO)[C@H](c3ccc(OC(F)(F)F)c(F)c3)[C@@H]1CC2,IC50,"protein: Receptor-interacting serine/threonine-protein kinase 1 (C34A, C127A, C233A, C240A mutation), PDB entry 4iti",0.44 µM (active)
O=C(O)/C(S)=C/c1c(Cl)ccc(Cl)c1Cl,IC50,"protein: Beta-lactamase 2 BcII MBL, PDB entry 4tyt",0.02 µM (active)
CC(C)C[C@H](C[P+](O)(O)[C@@H](N)CCc1ccccc1)C(=O)N[C@@H](Cc1c[nH]c2ccccc12)C(N)=O,IC50,"protein: Endoplasmic reticulum aminopeptidase 2, PDB entry 4jbs",0.011 µM (active)
O=C1NCc2ccc(Cl)cc21,IC50,"protein: Chymase, PDB entry 4k5z",1000 µM (active)
O=C(c1ccc(O)cc1)N1CCOCC1,IC50,"protein: Heat shock protein HSP 90-alpha, PDB entry 4egh",550 µM (active)
N=Cc1ncc(C(=O)NCc2ccccc2)cn1,IC50,"protein: Protease AVP2, PDB entry 4pid",24 µM (active)
Nc1nonc1C(=O)c1cccc(OCc2nc3ccccc3[nH]2)c1,IC50,"protein: Adenylate cyclase type 10 hsolAC, PDB entry 4oya",0.36 µM (active)
CCOC(=O)COc1cccc(C(=O)c2nonc2N)c1,IC50,"protein: Adenylate cyclase type 10 hsolAC, PDB entry 4oyb",1.6 µM (active)
Nc1nonc1C(=O)c1ccccc1,IC50,"protein: Adenylate cyclase type 10 hsolAC, PDB entry 4oyi",19 µM (active)
COc1cccc(C(=O)c2nonc2N)c1,IC50,"protein: Adenylate cyclase type 10 hsolAC, PDB entry 4oym",11 µM (active)
CCCCCCCCCCCCCCCn1cc[n+](CC(O)([P+](O)(O)O)[P+](O)(O)O)c1,IC50,"protein: Squalene synthase, HsSQS, PDB entry 3wci",0.27 µM (active)
CCCCCCCCCCCCCCCn1cc[n+](CC([P+](O)(O)O)[P+](O)(O)O)c1,IC50,"protein: Squalene synthase, HsSQS, PDB entry 3wcl",0.26 µM (active)
same,IC50,"protein: Squalene synthase, TcSQS, PDB entry 3wcg",0.14 µM (active)
CCCCn1cc[n+](CC(O)([P+](O)(O)O)[P+](O)(O)O)c1,IC50,"protein: Farnesyl pyrophosphate synthase, PDB entry 4ga3",0.03 µM (active)
FC(F)(F)c1ccc(CNc2ccc(Cc3c[nH]c4ncccc34)cn2)cc1,IC50,"protein: Mast/stem cell growth factor receptor Kit, PDB entry 4hvs",0.016 µM (active)
COc1cnc2[nH]cc(Cc3ccc(NCc4ccc(C(F)(F)F)cc4)nc3)c2c1,IC50,"protein: Macrophage colony-stimulating factor 1 receptor (C667T, C830S, C907T mutation), PDB entry 4hw7",0.062 µM (active)
S=CNc1ccc2oc(C3=NCCN3)cc2c1,IC50,"protein: Chitinase A(W275G mutant), PDB entry 3as3",160 µM (active)
CC(=O)NCC(=O)N[C@H](C)C(=O)N[C@@H]1CSSC[C@H](C(=O)N[C@H](C)C(=O)N[C@H](C)C(=O)O)NC(=O)[C@@H](CC(C)C)NC(=O)[C@@H](Cc2c[nH]c3ccccc23)NC(=O)[C@@H](C)NC(=O)[C@@H](Cc2c[nH]c3ccccc23)NC(=O)[C@@H](CCC(=O)O)NC(=O)[C@@H](CCCNC(N)N)NC(=O)[C@@H](Cc2cnc[nH]2)NC(=O)[C@@H](CCCNC(N)N)NC(=O)[C@@H](C)NC(=O)[C@@H](CCC(=O)O)NC1=O,IC50,"protein: IQN17, PDB entry 1czq",29 µM (active)
CC(C)C[C@H]1NC(=O)[C@@H](Cc2c[nH]c3ccccc23)NC(=O)[C@@H](CCC(N)=O)NC(=O)[C@@H](Cc2c[nH]c3ccccc23)NC(=O)[C@@H](CCC(=O)O)NC(=O)[C@H]2CCCN2C(=O)[C@@H](CO)NC(=O)[C@@H](CCC(=O)O)NC(=O)[C@H](NC(=O)[C@@H](C)NC(=O)CNC(=O)[C@H](N)CCCCN)CSSC[C@H](C(=O)N[C@H](C)C(=O)N[C@H](C)C(=O)O)NC1=O,IC50,"protein: gp41 N-peptide, PDB entry 2r3c",2.2 µM (active)
C[C@@H]1NC(=O)[C@@H]2CSSC[C@H](NC(=O)CN)C(=O)N[C@@H](CSSC[C@@H](C(N)=O)NC(=O)[C@H](CCCNC(N)N)NC(=O)[C@H](Cc3c[nH]c4ccccc34)NC1=O)C(=O)N[C@@H](CO)C(=O)N[C@@H](CC(=O)O)C(=O)N1CCC[C@H]1C(=O)N[C@@H](CCCNC(N)N)C(=O)N2,IC50,"protein: nicotinic acetylcholine receptor homolog AChBP, PDB entry 2c9t",0.033 µM (active)
